# A selection: hits, their analogues and other compounds. The true share with any hit is near 8.8%.
# IL-1B inflam inh: qHTS for Inhibitors of Inflammasome Signaling: IL-1-beta AlphaLISA Primary Screen | THP-1 LPS/ATP IL-1B secretion, AlphaLISA, 16 h; hits give low values | activity change, % at 57.5 µM | hit rate 4.7% among 360,000; in the data active means activity change below about -50%; inconclusive means mostly about -30% to -49%
#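 THP-1 cells pretreated 1 hr with compounds (up to 57.5 uM final), then stimulated with LPS (250 ng/mL final) plus ATP (1.25 mM final); secreted IL-1B measured by AlphaLISA after 16 hr, decreased signal indicating inhibition.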
# HT1080 IDH1KD tx: qHTS for induction of synthetic lethality in tumor cells producing 2HG: qHTS for the HT-1080-IDH1KD cell line. Potency, µM (doses to about 46.1 µM), inactives show at the highest dose activity, negative = toxicity, usual class: cytotoxic. hit rate 2% among 360,000. HT-1080 IDH1 knockdown viability, ATP luminescence, 48 h;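 further: potency means the concentration at half of the fitted maximal effect; 0% = DMSO wells and -100% = cell-free medium wells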
#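 Using the IDH1-knockdown HT-1080 line run in the same batch and compound series as the NT line, viability after 48 h at 37 °C was determined by CellTiter-Glo luminescence and expressed as % activity.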
# HT1080NT lethal: qHTS for induction of synthetic lethality in tumor cells producing 2HG: qHTS for the HT-1080-NT fibrosarcoma cell line. hit rate 1.6% among 360,000. HT-1080-NT fibrosarcoma viability, CellTiter-Glo ATP luminescence, 48 h. Potency, µM (titrated, usually from 46.1 µM), inactives show at the highest dose activity, negative = less viability, usual class: cytotoxic;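 further: NT is the 2HG producing partner of a matched IDH1 knockdown line; potency means the concentration at half of the fitted maximal effect; 0% = DMSO-treated cells and -100% = media-only wells without cells; nearly all actives have a fitted effect of over 55% in size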
#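 HT-1080-NT; 750 cells/well; 5% FBS RPMI; 48 h compound, 37 degrees C; CellTiter-Glo luminescence; curve fitting and curve-class assignment.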
# KB-3-1 tox: qHTS assay for MDR1-selective chemotherapeutics: Primary screen using the parental adenocarcinoma cell KB-3-1. hit rate 1.4% among 400,000. AID 1347075, 2019. KB-3-1 viability, CellTiter-Glo ATP luminescence, 72 h. Potency, µM (series often up to 46.1 µM), usual class: cytotoxic; further: potency means the concentration at half of the fitted maximal effect; nearly all actives have a fitted effect of over 60% in size
#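 Viability of parental KB-3-1 cells, measured by CellTiter-Glo luminescence, followed a 72 h incubation at 37 °C with pinned compounds in phenol-red-free DMEM containing 10% FBS.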
# KB-V1 MDR tox: qHTS assay for MDR1-selective chemotherapeutics: Primary screen using the drug-selected MDR subline cells KB-V1; KB-V1 MDR cells viability, CellTiter-Glo, 72 h; Potency, µM (titrated, usually from 46.1 µM), actives largely listed as cytotoxic; hit rate 3.4% among 400,000; AID 1347076, 2019; further: potency means the concentration at half of the fitted maximal effect; nearly all actives have a fitted effect of over 60% in size
#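 Luminescent ATP read-out (CellTiter-Glo, 10 min) measures survival of drug-selected KB-V1 MDR cells after 72 h, 37 degrees C compound exposure. Medium: phenol-red-free DMEM, 10% FBS. Values from fitted concentration-response curves.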
# Starred values were filed as active, the others as inactive; i = inactive; ? = inconclusive; nt = not tested or not shown; [ ] = dose if it differs, or a comment. Unless noted, the call rests on the fitted dose curve; in most records, active means well fitted curve in the direction sought with a large enough effect; inconclusive means small, poorly fitted or top-dose-only effect, or another doubt; inactive means no such curve, though single readings can be large; an effect the other way counts as inactive or inconclusive. Unless noted, on the % scale 0 is the no-effect control and ±100 the full control effect.
SMILES,IL-1B inflam inh,HT1080 IDH1KD tx,HT1080NT lethal,KB-3-1 tox,KB-V1 MDR tox
COc1ccccc1C1c2c(-c3ccc(Cl)cc3)n[nH]c2C(=O)N1c1ccc(C)cc1 (stereo not drawn),nt,nt,nt,i,26µM*
O=C(NC1CCN(S(=O)(=O)c2cccc([N+](=O)[O-])c2)CC1)C1CCCCC1,16,17%,23%,i,i
CCn1c(-c2ccc(N(C)C)cc2)nc2ccccc21,-12,?,-2%,13µM*,16µM*
Cc1[nH]c2c(Cl)cccc2c1CCNC(=O)C1CCCCC1C(=O)OCC(F)(F)F (stereo not drawn),-80*,-7%,-20%,i,?
CSc1nc(SCCN(C)C)c2c3c(sc2n1)COC(C)(C)C3,-61*,?,-24%,i,?
CCOC(=O)N1CCN(C(=O)c2cc(COc3ccc4ncccc4c3)on2)CC1,-10,-17%,-10%,?,?
CCC(C)Sc1ccc([C@@H]2[C@H]3C(=O)N(CC)C(=O)[C@H]3[C@]3(C(=O)OC)CCCN23)cc1OC (stereo partly drawn),-6,0%,1%,i,i
Cc1ccc(S(=O)(=O)Nc2cccc3cccnc23)c([N+](=O)[O-])c1,-73*,2.1µM*,?,?,?
COc1ccc(Cn2c(CCC(=O)NCc3ccco3)nc3cccnc32)cc1,12,3%,-6%,i,21µM*
Cc1ccc(NC(=O)Cc2nc(COC(=O)Cc3cccc(C(F)(F)F)c3)cs2)cc1,18,-8%,-6%,i,i
O=C1c2ccccc2-c2nc3ccccc3nc21,15,0%,0%,i,i
OCC1(CCCc2ccccc2)CCN(C2CCSCC2)CC1,-70*,-3%,-3%,i,i
Cc1ccc(-c2nn3c(-c4ccccc4)nnc3o2)cc1,-8,12%,29%,i,i
COc1ccc(-c2csc(Nc3cc(C)ccn3)n2)cc1OC,-87*,?,-27%,i,i
Cc1ccc(N(C)S(=O)(=O)c2cccc(C(=O)NC3CC(C)(C)NC(C)(C)C3)c2)cc1,-21,-12%,?,i,i
CC(=O)NCc1nnc2c3ccccc3c(-c3ccccc3)nn12,9,-13%,-8%,i,i
CCc1ccc(NC(=S)NC2CCN(Cc3ccccc3)CC2)cc1,0,-19%,-27%,?,?
CCc1ccc(Nc2ncc3c(n2)CC(C)(C)CC3=O)cc1,-61*,-10%,-22%,i,i
Oc1c(C2=NCCNC(C(F)(F)F)=C2)ccc2ccccc12,-109*,?,?,i,i
S=C(Nc1ccc(Oc2ccccc2)cc1)NC1CCCC1,-11,1%,-3%,i,?
Cc1ccc2oc(-c3cccc(NC(=O)COc4ccc(Cl)cc4C)c3C)nc2c1,nt,nt,nt,i,?
NC(c1csc(Nc2nccc(C(F)(F)F)n2)n1)C1CCCCC1 (stereo not drawn),?,21µM*,21µM*,i,i
CC1CCC(NC(=O)c2cccc(S(=O)(=O)N3CCOCC3)c2)CC1 (stereo not drawn),3,1%,8%,i,?
COc1ccccc1C(C(=O)c1ccccc1)c1ccc(O)cc1 (stereo not drawn),?,-17%,-30%,i,i
CCOc1ccc(NC(=O)CSc2nc(=O)n(Cc3cccnc3)c3c2CCC3)cc1,-17,-2%,2%,i,i
SMILES,IL-1B inflam inh,HT1080 IDH1KD tx,HT1080NT lethal,KB-3-1 tox,KB-V1 MDR tox
Cn1nc(-c2ccc(Cl)cc2)cc1NC(=O)Nc1ccccc1,-26,-25%,-23%,i,i
Cc1ccc(C2c3c(-c4ccccc4O)n[nH]c3C(=O)N2Cc2ccncc2)cc1 (stereo not drawn),?,?,?,8.2µM*,?
CC1(C)Cc2c(sc(NC(=O)COc3ccc(Cl)cc3)c2C#N)C(C)(C)N1,-70*,?,?,i,i
O=C(Nc1cccnc1Cl)c1ccc(S(=O)(=O)N2CCCCCC2)cc1,-1,-15%,10%,i,9.2µM*
CC(C)(C)NC(=O)C(c1ccncc1)n1c(-c2ccc(C(F)(F)F)cc2)nc2ccccc21 (stereo not drawn),-16,21µM*,?,?,?
COCCSc1nnc(NC(=O)CS(=O)(=O)c2ccc(C)cc2)s1,3,-2%,3%,i,i
CC(C)(C)c1ccc(C(=O)Nc2ccc(C(=O)N3CCOCC3)cc2)cc1,-85*,-7%,-4%,nt,nt
Cc1ccc(Cl)cc1N1CCN(C(=O)Cn2ncn3cccc3c2=O)CC1,8,-8%,-20%,i,?
COc1ccc(CNc2nc3c(-c4cccc(C)c4)nnn3c3ccccc23)cc1,nt,nt,nt,i,i
CCOC(=O)C1CCN(C(=O)c2ccc3c(=O)n4nc(Nc5ccccc5OC)sc4nc3c2)CC1,-52*,-11%,-14%,i,i
O=C(N/N=C/c1ccc(O)cc1)Nc1cccc2nsnc12,-98*,?,?,?,i
Cc1nn(CCCC(=O)Nc2cc(Oc3ccc(F)cc3)cc([N+](=O)[O-])c2)c(C)c1[N+](=O)[O-],0,-11%,-4%,i,5.8µM*
C/C(=N\NC(=O)c1ccc(OC2CCCC2)cc1)c1ccc(O)cc1,-14,-11%,-28%,3.7µM*,?
O=c1cc(COc2ccc(Cl)cc2Cl)nc2scc(-c3ccccc3)n12,nt,nt,nt,i,i
CCOC(=O)Cn1c(-c2cccnc2Cl)nc2cc(Cl)c(Cl)cc21,1,-28%,-13%,i,21µM*
CCOC(=O)c1ccc2c(c1)nc(SCC(=O)c1cc3ccccc3o1)n2CC,30,1%,-9%,i,18µM*
O=c1c2ccccc2sn1-c1ccc(F)cc1,-109*,-18%,?,i,i
CCC(=O)N1CCN(c2ccc(NC(=S)NC(=O)c3ccc(OC)c([N+](=O)[O-])c3)cc2)CC1,-10,-1%,-4%,i,i
Cc1cc(C)c(NS(=O)(=O)c2cccc3cccnc23)c(C)c1,12,15%,-5%,i,i
O=C(NC1CCCCC1)N1CCCC(c2nc(-c3ccc(S(=O)(=O)N4CCCC4)cc3)no2)C1 (stereo not drawn),2,-3%,0%,?,3.7µM*

# Screens as filed in PubChem BioAssay.
